Bioassay records from PubChem BioAssay.
Compounds with a hit are over-represented: about 11% of the library has one in this group of screens.
ALDH1A1 inh: qHTS Assay for Inhibitors of Aldehyde Dehydrogenase 1 (ALDH1A1). 220,000 compounds, 7.3% hits. Aldehyde dehydrogenase 1A1 (Homo sapiens), P00352. Purified ALDH1A1, NADH fluorescence, propionaldehyde substrate. Potency, µM (top dose mostly 75.3 µM), inactives show at the highest dose activity, negative = inhibition, most hits filed as inhibitors; active means well fitted inhibition curve with a large enough effect, not every such curve was filed as active; inconclusive means small, poorly fitted or top-dose-only effect, or another doubt; inactive means no such curve, though single readings can be large or run the other way;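 further: potency means the concentration at half of the fitted maximal effect; plate controls were no enzyme wells and a reference inhibitor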
PNC assembly inh: High Content Assay for Compounds that inhibit the Assembly of the Perinucleolar Compartment; AID 2417, 2010; activity change (PNC), negative = inhibition, % at 10 µM; PC3M PTB-GFP, PNC prevalence imaging, 16 h; stronger effect = lower value; 140,000 compounds, 3.1% hits;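 active means readout at or below -70, meaning at least 70% loss of cells showing the perinucleolar compartment, a nuclear body marking cancer cells; inconclusive means readout between -30 and a set limit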;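 further: plate controls were DMSO wells for no effect and camptothecin positive control wells for full effect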
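Compounds are pinned in duplicate onto adhered PC3M cells stably expressing GFP-tagged PTB and incubated 16 h at 37 C. Cells are then fixed, nuclei stained with Hoechst, and PNC-positive cells counted.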
ALOX12 inhib: qHTS Assay for Inhibitors of 12-hLO (12-human lipoxygenase); 150,000 compounds, 0.12% hits; Potency, µM (titrated, usually from 57.1 µM), without a hit: top-dose activity change, negative = inhibition, most hits filed as inhibitors; Polyunsaturated fatty acid lipoxygenase ALOX12 (Homo sapiens), P18054; purified 12-hLO, xylenol orange hydroperoxide absorbance; further: potency means the concentration at half of the fitted maximal effect; nearly all actives have a fitted effect of over 55% in size
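Purified human 12hLO (150 nM), preincubated 15 min with compound, then 40 uM arachidonic acid for 30 min, room temperature, Hepes pH 7.0 with 0.01% Triton X-100. Hydroperoxide detected by ferrous iron/xylenol orange; 573/405 nm absorbance ratio gives reaction progress.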
IMPase inh: qHTS Assay for Identifying the Cell-Membrane Permeable IMPase Inhibitors | Inositol monophosphatase 1 (Rattus norvegicus), P97697 | CHO-M1 cells, IP1 accumulation, HTRF TR-FRET ratio | inhibition (IP1 accumulation), % at 46.1 µM | 120,000 tested, under 10 active | AID 901, 2007; active means well fitted curve in the direction sought with a large enough effect in the signal ratio, not every such curve was filed as active; inconclusive means small, poorly fitted or top-dose-only effect, or a change in a side signal; inactive means no such curve, though single readings can be large or run the other way; the % refers to the signal ratio;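 further: cells stimulated with carbachol in lithium chloride buffer; plate controls were DMSO basal wells for no effect and reference inhibitor wells for full effect; higher means more IMPase inhibition seen as more IP1 and lower FRET ratio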
Target sequence (P97697 whole entry, looked up): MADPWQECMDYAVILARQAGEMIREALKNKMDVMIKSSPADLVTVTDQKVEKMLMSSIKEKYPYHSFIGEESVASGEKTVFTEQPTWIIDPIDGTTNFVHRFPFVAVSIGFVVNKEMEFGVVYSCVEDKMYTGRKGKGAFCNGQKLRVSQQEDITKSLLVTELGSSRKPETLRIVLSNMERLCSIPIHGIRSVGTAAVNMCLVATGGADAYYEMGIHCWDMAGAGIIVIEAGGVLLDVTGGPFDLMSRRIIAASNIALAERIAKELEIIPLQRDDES
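Cellular IMPase inhibition is scored as a rise in cytosolic IP1, detected by competitive TR-FRET between d2-labelled IP1 and a europium anti-IP1 antibody. M1-expressing CHO cells were stimulated with carbachol for 30 min at 37C, with lithium (50 mM LiCl) present in the buffer.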
IMPase Li inh: qHTS Assay for Identifying the Cell-Membrane Permeable IMPase Inhibitors: Potentiation with Lithium. CHO-M1 cells, IP1 TR-FRET (IP-One), carbachol + lithium. Potency, µM (highest dose often 59.4 µM), without a hit: top-dose activity, negative = IMPase inhibition, usual class: inhibitors. 210,000 compounds, 0.35% hits;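 further: IP1 builds up when IMPase is blocked and the TR-FRET signal falls; potency means the concentration at half of the fitted maximal effect; plate controls were basal vehicle for no effect and high inhibitor control for full effect; nearly all actives have a fitted effect of over 50% in size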
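CHO cells stably expressing M1 receptor (2000/well, cultured 16–30 h) treated 30 min at 37C with compound plus low lithium. Cytosolic IP1 by TR-FRET (665/620 ratio and 620 channel) after 10 min lysis; AC50 by Hill fit.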
HPGD block: qHTS Assay for Inhibitors of HPGD (15-Hydroxyprostaglandin Dehydrogenase); purified HPGD, NADH fluorescence kinetic, PGE2 substrate; 15-hydroxyprostaglandin dehydrogenase [NAD(+)] (Homo sapiens), P15428; 150,000 compounds, 4.3% hits; Potency, µM, for inactives: at the top dose activity change, negative = inhibition, hits mostly inhibitors; active means well fitted inhibition curve with a large enough effect, not every such curve was filed as active; inconclusive means small, poorly fitted or top-dose-only effect, or another doubt; inactive means no such curve, though single readings can be large or run the other way; further: potency means the concentration at half of the fitted maximal effect
Target sequence (P15428 whole entry, looked up): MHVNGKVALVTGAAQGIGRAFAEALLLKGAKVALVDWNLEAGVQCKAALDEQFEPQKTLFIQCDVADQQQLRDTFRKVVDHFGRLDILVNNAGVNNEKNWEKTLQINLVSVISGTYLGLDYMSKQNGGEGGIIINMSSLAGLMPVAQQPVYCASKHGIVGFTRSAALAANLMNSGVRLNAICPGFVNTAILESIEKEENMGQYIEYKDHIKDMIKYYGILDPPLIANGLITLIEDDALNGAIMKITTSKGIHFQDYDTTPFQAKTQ
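20 nM HPGD preincubated 15 min at room temperature with compound in 50 mM Tris-HCl pH 8, 0.01% Tween 20. Started with 1 mM NAD+ and 30 uM prostaglandin E2; NADH fluorescence (360/450 nm) read 5 times over 30-s intervals, last minus first.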
The depositor's hits bear a star; ? = inconclusive; . = not tested or not shown; [ ] = remark or other dose. Unless noted, the call rests on the fitted dose curve; in most records, active means well fitted curve in the direction sought with a large enough effect; inconclusive means small, poorly fitted or top-dose-only effect, or another doubt; inactive means no such curve, though single readings can be large; an effect the other way counts as inactive or inconclusive. Unless noted, on the % scale 0 is the no-effect control and ±100 the full control effect.

SMILES	ALDH1A1 inh	PNC assembly inh	ALOX12 inhib	IMPase inh	IMPase Li inh	HPGD block
O=C(OCc1cc2ccccc2[nH]c1=O)C1CCCCC1	20µM*	?	-4%	6	.	.
CCCCn1c(SCC(=O)N2CCOCC2)nnc1-c1ccoc1C	-5%	-100*	-2%	-6	5%	-5%
CN(C)S(=O)(=O)c1cccc(NC(=O)c2ccncc2)c1	2%	?	-2%	.	1%	0%
N=C(N)SCc1ccccn1	7%	-91*	-5%	.	9%	-16%
CC(=NCC1CCNCC1)C1=C(O)CC(C)(C)CC1=O	-2%	-13	-3%	-8	22%[38.3 µM]	2%
O=c1cc(-c2ccccc2)[nH]c2ccc(Cl)cc12	?	.	2%[0.00818 µM]	.	?	-8%
COC(=O)C1CCN(S(=O)(=O)Cc2ccccc2)CC1	?	31	-2%	25	9%[38.3 µM]	22µM*
CCOC(=O)c1c(CC(C)C)csc1NC(C)=O	10%	41	-3%	-11	3%[38.3 µM]	-4%
COc1ccc(C(=O)Nc2cccc3c2C(=O)NC3=O)cc1S(=O)(=O)N1CCOCC1	?	-14	9%	-4	10µM*	?
CC1=C(C(=O)N2CCOCC2)C(c2ccc(O)cc2)NC(=S)N1 (stereo unspecified)	?	-2	3%	.	-5%	-14%
CCOC(=O)CCN1C(=O)[C@H]2[C@H]3[C@H](O)[C@H](O)C/C(=N/OC[C@@H](O)COCc4ccco4)[C@@H]3CC[C@@H]2C1=O	1%[13.5 µM]	.	.	.	.	.
C1CCC[C@H]2CCCN3CC[C@H](CCCCCC[C@@H]4CCCN5CC[C@H](CC1)OC45)OC23	11%	.	.	.	-8%	.
CCn1ncc(CNC(=O)CCCSc2nc(-c3ccco3)cc(C(F)(F)F)n2)c1C	?	-24	0%	13	10%	-6%
O=C(/C=C/c1c(F)cccc1Cl)c1ccc(F)cc1	-44%	60	?	8	27%[38.3 µM]	13µM*
Nc1nonc1C(=O)NCCN=Cc1ccccc1O	6%	17	2%	0	-6%[38.3 µM]	-14%
O=[N+]([O-])c1ccc(N2CCOCC2)nc1	?	5	-27%	5	1%[38.3 µM]	?
COC(=O)c1ccccc1NC(=S)NC(=O)c1ccc(C)cc1	?	?	?	-6	8%	-30%
O=C1SCC(c2ccc(Cl)cc2Cl)=NN1Cc1nnc(-c2ccccc2)o1	-7%	24	0%	.	10%	32µM*
NC(=O)c1ccccc1NC(=O)CCc1ccccc1	6%	1	0%	3	-3%[38.3 µM]	-17%
COC(=O)CCS(=O)(=O)c1cc(Cl)ccc1Cl	9%	-138*	-10%	-2	1%[38.3 µM]	-15%
N#Cc1cc2c(nc1SCc1ccccc1)CCCC2	16%	5	-1%	.	16µM*	-21%
COc1cc(NC2c3ccccc3C(=O)N2Cc2ccc3c(c2)OCO3)cc(OC)c1OC (stereo unspecified)	-8%	-22	-4%	14	13%[38.3 µM]	-15%
C=CCOC(=O)C1=C[C@@H](c2ccc(Br)cc2)C[C@@H](OCc2ccc(CO)cc2)O1	18µM*	.	.	.	-2%	.
N[C@H](Cc1ccc(O)c(O)c1)C(=O)O	?	.	.	.	-18%	-23%
